Test results as given in PubChem BioAssay (NCATS).
Inconclusive results are not listed. Where a call stands in place of a potency, no number is given. Calls of active or inactive are those of the source. Unless noted, calls come from the whole dose curve; as a rule, active = well fitted curve in either direction with a large enough effect (not every such curve was filed as active); inconclusive = small, poorly fitted or top-dose-only effect, or another doubt; inactive = flat fitted curve, though single readings scatter.

Experiments:
[1] = AP1 Signaling Pathway (AID 357)
How it was run: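 Modulation of EGF-driven AP-1 transcription was assessed with a beta-lactamase reporter in ME-180 cells. Compound and EC50 EGF were co-incubated 5 hours at 37 °C before 2.5-hour CCF4 loading at room temperature and dual-emission reading.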

[2] = molecular target: Cytochrome P450 1A2 (Homo sapiens) (UniProt P05177); test: p450-cyp1a2 (AID 410; calls by dose curve; note: potency is the fitted concentration of half-maximal effect)
Chain of Cytochrome P450 1A2 (Homo sapiens) (P05177 whole entry, looked up): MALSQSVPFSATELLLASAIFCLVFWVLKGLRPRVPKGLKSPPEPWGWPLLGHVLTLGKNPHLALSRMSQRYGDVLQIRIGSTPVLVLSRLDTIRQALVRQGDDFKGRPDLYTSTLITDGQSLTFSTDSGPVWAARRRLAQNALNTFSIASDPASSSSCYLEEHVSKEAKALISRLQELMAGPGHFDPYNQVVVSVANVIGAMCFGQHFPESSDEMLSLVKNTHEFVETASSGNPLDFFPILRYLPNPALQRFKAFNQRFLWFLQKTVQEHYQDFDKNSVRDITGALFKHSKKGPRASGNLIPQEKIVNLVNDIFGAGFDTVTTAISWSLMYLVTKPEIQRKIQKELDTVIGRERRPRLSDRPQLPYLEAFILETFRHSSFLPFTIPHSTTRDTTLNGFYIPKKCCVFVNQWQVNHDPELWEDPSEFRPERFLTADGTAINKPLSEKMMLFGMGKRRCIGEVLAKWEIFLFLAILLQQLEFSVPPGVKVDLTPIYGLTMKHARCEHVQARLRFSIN
How it was run: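 Luminescent readout of luciferin formed from Luciferin-ME by human CYP1A2; data normalized against complete inhibition by 57 uM furafylline. Enzyme 20nM, substrate 100uM at Km, 100mM KPO4 buffer, 60 min reaction at room temperature.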

[3] = NFAT Signaling Pathway (AID 444); settings: Jurkat NFAT-bla M1, carbachol, beta-lactamase ratio, 5 h; at 17.2 µM (top of the series) unless noted;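 note: carbachol stimulus at about its EC50 of 1 µM final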
How it was run: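 Jurkat cells carrying an NFAT-driven β-lactamase reporter and co-transfected muscarinic M1 receptor were treated with compound plus carbachol (1 uM final, an EC50 level) for 5 h at 37 °C. CCF4 loading followed for 1 h at RT; 460/530 nm ratio gave %activity.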

[4] = Stat Signaling Pathway (AID 446);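 note: ME-180 cervical cancer cells given 40 pM IL-6 alongside compound; SIE-controlled beta-lactamase reporter measured as 460/530 nm FRET emission ratio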
How it was run: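 ME-180 SIE-bla cells; overnight plating; cpd + IL-6 40 pM, 5 h, 37 C; LiveBLAzer 2.5 h RT; 460/530 nm emission ratio. Normalized to 300 pM IL-6 and 125 nM JAK inhibitor controls.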

[5] = molecular target: Glucocorticoid receptor (Homo sapiens) (UniProt P04150); test: GR-GFP Redistribution (AID 450;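 active = compounds whose dose series gives a full or clear partial fitted curve of increased nuclear translocation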; note: potency is the fitted concentration of half-maximal effect); settings: U2OS GR-GFP nuclear translocation, laser cytometry, 2 h
Chain of Glucocorticoid receptor (Homo sapiens) (P04150 whole entry, looked up, the tested form may be a part): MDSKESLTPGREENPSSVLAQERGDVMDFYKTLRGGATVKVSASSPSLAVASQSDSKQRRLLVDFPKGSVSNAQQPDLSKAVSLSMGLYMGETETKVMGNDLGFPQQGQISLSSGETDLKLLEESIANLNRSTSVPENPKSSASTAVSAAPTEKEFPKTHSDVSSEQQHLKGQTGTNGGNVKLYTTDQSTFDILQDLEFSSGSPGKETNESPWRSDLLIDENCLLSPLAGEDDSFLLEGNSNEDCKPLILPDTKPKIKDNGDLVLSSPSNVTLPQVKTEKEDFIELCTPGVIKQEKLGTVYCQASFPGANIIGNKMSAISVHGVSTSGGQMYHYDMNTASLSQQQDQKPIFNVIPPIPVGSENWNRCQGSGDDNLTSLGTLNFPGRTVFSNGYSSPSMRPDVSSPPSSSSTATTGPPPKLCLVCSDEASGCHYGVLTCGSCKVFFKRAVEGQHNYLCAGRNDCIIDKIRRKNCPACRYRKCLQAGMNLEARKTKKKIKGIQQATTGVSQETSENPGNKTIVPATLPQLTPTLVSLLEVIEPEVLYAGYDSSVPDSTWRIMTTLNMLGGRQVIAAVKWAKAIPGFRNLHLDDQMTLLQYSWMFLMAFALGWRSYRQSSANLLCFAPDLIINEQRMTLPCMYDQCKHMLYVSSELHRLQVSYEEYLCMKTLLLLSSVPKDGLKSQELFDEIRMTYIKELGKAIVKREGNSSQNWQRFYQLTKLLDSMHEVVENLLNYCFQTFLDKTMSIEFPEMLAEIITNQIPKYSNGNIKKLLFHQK

[6] = molecular target: Glucocorticoid receptor (Homo sapiens) (UniProt P04150); test: GR-EFC Redistribution (AID 451; calls by dose curve; note: potency is the fitted concentration of half-maximal effect); settings: CHO-K1 GR-EFC translocation, beta-gal luminescence, 2 h
How it was run: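 CHO-K1 cells stably expressing nuclear-localized β-gal enzyme acceptor and GR fused C-terminally to the enzyme donor fragment; ligand-driven nuclear translocation restores β-gal by complementation. Compounds titrated up to 46 uM final, 2 h at 37 °C; luminescence read.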

[7] = molecular target: 3',5'-cyclic-AMP phosphodiesterase 4B (Homo sapiens) (UniProt Q07343); test: qHTS Assay for Inhibitors of PDE-IV (AID 607; active = well fitted activation curve with a large enough effect in the main read-out, with a control signal flat, not every such curve was filed as active)
Chain of 3',5'-cyclic-AMP phosphodiesterase 4B (Homo sapiens) (Q07343 whole entry, looked up): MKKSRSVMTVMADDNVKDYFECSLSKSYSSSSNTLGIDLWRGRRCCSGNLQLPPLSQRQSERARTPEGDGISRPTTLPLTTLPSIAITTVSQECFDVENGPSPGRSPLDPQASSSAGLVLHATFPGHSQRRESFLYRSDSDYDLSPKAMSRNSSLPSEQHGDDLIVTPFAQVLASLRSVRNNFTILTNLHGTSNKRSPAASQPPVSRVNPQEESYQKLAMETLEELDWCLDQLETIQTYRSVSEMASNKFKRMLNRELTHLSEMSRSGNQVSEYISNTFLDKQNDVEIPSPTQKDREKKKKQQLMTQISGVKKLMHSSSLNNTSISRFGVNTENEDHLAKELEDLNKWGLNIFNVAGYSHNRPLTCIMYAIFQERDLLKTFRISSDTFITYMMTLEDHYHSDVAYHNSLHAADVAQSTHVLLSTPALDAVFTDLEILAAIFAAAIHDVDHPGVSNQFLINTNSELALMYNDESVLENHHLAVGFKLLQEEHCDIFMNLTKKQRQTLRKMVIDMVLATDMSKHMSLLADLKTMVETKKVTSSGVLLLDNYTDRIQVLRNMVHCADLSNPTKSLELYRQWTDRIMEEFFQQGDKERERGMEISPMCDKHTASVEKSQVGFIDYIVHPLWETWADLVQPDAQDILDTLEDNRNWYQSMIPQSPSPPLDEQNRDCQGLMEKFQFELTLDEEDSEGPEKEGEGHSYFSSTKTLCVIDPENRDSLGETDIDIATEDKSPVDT
How it was run: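 ACTOne HEK293 cells carry a modified cAMP-gated CNG channel and express endogenous PDE4; plated 1000 cells/well, compounds up to 22.9 uM final. Membrane-potential dye fluorescence (ex 535/em 590) was read; parental cells received 10 uM forskolin + 100 uM RO 20-1724.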

[8] = qHTS Assay for Lipid Storage Modulators (AID 1519; calls by dose curve); settings: Drosophila S3 cells, BODIPY lipid droplet/cell ratio, laser cytometry, cells loaded with oleic acid; for activity change, negative = inhibition: at 25.7 µM (top of the series)
How it was run: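 Cells seeded at 5,000 per well were treated with compounds over a concentration series and loaded with oleic acid (400 uM, as added). Lipid droplet fluorescence (488 nm excitation, 500-530 nm channel) was read by laser-scanning cytometry and normalized to 20 uM Triacsin C.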

[9] = molecular target: Mitogen-activated protein kinase 10 (Mus musculus) (UniProt Q61831); test: JNK3 AlphaScreen Assay (AID 530);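 note: kinase came from lysate of stimulated human HepG2 cells; signal reports phosphorylation of biotinylated GST-cJun 1-79 at Ser73 with 10 µM ATP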
How it was run: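 Inhibitors reduce antibody binding to phosphorylated biotin-cJun, lowering AlphaScreen luminescence. Lysates from HepG2 cells pre-activated by IL-1beta plus TNF-alpha supplied JNK3; compounds were titrated.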

[10] = molecular target: Ubiquitin carboxyl-terminal hydrolase 1 (Homo sapiens) (UniProt O94782); test: Inhibitors of USP1/UAF1: Pilot qHTS (AID 504865; active = well fitted curve in the direction sought with a large enough effect; an effect the other way counts as inactive or inconclusive;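 note: rhodamine fluorescence freed from ubiquitin-rhodamine substrate followed over time; top concentration of the series differs between compounds; nearly all actives have a fitted effect of over 35% in size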)
Chain of Ubiquitin carboxyl-terminal hydrolase 1 (Homo sapiens) (O94782 whole entry, looked up): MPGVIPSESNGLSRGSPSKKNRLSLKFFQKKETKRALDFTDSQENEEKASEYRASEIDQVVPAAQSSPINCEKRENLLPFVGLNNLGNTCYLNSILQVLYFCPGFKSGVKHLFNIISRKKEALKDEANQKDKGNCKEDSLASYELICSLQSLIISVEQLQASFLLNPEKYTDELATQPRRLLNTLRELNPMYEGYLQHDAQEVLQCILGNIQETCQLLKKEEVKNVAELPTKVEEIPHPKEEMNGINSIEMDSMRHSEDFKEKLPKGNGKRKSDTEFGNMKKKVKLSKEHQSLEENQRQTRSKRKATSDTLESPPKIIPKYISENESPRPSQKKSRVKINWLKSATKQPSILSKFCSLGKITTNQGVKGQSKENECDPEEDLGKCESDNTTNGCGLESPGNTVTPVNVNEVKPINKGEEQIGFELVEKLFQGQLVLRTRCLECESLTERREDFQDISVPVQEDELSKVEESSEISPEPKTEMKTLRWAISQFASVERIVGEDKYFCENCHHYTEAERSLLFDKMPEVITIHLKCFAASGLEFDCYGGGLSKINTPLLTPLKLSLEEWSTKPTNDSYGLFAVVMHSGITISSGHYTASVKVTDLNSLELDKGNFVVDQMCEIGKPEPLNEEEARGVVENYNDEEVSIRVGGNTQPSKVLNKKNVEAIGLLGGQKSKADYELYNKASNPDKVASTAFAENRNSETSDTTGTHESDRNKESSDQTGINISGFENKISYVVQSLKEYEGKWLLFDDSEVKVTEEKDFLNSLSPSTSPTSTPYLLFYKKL
How it was run: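 USP1/UAF1 complex (1nM) preincubated with compound 15 min at room temperature, then Ub-Rho substrate (150nM final) added. Fluorescence read kinetically at 480/540 nm, 6 reads every 60 seconds. Buffer: 50mM HEPES pH 7.8, 0.5mM EDTA, 0.1 mg/ml BSA, 1mM TCEP, 0.01% Tween-20.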

[11] = molecular target: ATP-dependent 6-phosphofructokinase (Trypanosoma brucei brucei) (UniProt O15648); test: qHTS Assay to Find Inhibitors of T. brucei phosphofructokinase: hit validation (AID 492961; active = well fitted curve in the direction sought with a large enough effect; an effect the other way counts as inactive or inconclusive;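 note: luminescence reports ADP formed as PFK phosphorylates fructose-6-phosphate with ATP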)
Chain of ATP-dependent 6-phosphofructokinase (Trypanosoma brucei brucei) (O15648 whole entry, looked up): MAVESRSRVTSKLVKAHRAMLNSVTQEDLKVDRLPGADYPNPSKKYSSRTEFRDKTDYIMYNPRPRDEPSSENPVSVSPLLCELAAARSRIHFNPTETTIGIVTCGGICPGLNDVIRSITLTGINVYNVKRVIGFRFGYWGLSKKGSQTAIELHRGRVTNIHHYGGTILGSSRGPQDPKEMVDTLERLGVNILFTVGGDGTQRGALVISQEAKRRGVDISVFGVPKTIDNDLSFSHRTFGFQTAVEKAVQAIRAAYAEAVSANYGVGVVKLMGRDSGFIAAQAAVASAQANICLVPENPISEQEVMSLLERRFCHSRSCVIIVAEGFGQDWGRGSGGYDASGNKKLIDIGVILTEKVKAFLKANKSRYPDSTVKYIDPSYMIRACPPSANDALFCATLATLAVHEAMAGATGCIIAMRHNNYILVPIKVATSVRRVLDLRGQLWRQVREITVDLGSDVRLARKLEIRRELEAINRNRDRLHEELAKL
How it was run: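 Reaction: 0.1 M triethanolamine pH 8.0, 5 mM MgCl2, F6P 0.5 mM, ATP 0.1 mM, PFK 1.25 nM, 45 min RT. Read-out: ADP-Glo luminescence. Analysis: concentration-response fits, classed by r2 and efficacy.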

[12] = qHTS profiling for inhibitors of Plasmodium falciparum proliferation (AID 504749; active = well fitted curve in the direction sought with a large enough effect; an effect the other way counts as inactive or inconclusive; note: nearly all actives have a fitted effect of over 60% in size); settings: P. falciparum in erythrocytes, SYBR Green DNA, 72 h, at 12.8 µM (top of the series)
How it was run: (§1)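 Parasite proliferation within erythrocytes, 72 h exposure. Endpoint: SYBR Green I fluorescence after overnight lysis at room temperature. Controls: 0.29 uM artemisinin, DMSO.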

[13] = system: C2A; test: as above; settings: P. falciparum in erythrocytes, SYBR Green DNA, 72 h; series mostly up to 12.8 µM
How it was run: as §1

[14] = system: CP191; test: as above; settings: P. falciparum in erythrocytes, SYBR Green DNA, 72 h; series mostly up to 12.8 µM
How it was run: as §1

[15] = system: CP217; test: as above; settings: P. falciparum in erythrocytes, SYBR Green DNA, 72 h; series mostly up to 12.8 µM
How it was run: as §1

[16] = system: CP250; test: as above; settings: P. falciparum in erythrocytes, SYBR Green DNA, 72 h; series mostly up to 12.8 µM
How it was run: as §1

[17] = system: CP256; test: as above; settings: P. falciparum in erythrocytes, SYBR Green DNA, 72 h; series mostly up to 12.8 µM
How it was run: as §1

[18] = system: FAB9; test: as above; settings: P. falciparum in erythrocytes, SYBR Green DNA, 72 h; series mostly up to 12.8 µM
How it was run: as §1

[19] = system: JCK; test: as above; settings: P. falciparum in erythrocytes, SYBR Green DNA, 72 h; series mostly up to 12.8 µM
How it was run: as §1

[20] = system: SC27B; test: as above; settings: P. falciparum in erythrocytes, SYBR Green DNA, 72 h; series mostly up to 12.8 µM
How it was run: as §1

[21] = measured here: cell count channel max response
[22] = measured here: lipid channel max response

CO[C@H]1C=CO[C@]2(C)Oc3c(C)c(O)c4c(O)c(c5c(c4c3C2=O)NC2(CCN(CC(C)C)CC2)N=5)=NC(=O)C(C)=CC=C[C@@H](C)[C@@H](O)[C@@H](C)[C@@H](O)[C@@H](C)[C@@H](OC(C)=O)[C@@H]1C
outcome [1]: inactive
Potency [2]: inactive
activity change, negative = inhibition [3]: -15% (inactive)
outcome [4]: inactive
Potency [5]: > 20.6 µM (inactive)
Potency [6]: > 20.6 µM (inactive)
outcome [7]: inactive
activity change, negative = inhibition [8]: -0.285% (inactive)
max response [8, 21]: -3.75%
max response [8, 22]: -1.31%

CO[C@]1(NC(=O)Cc2cccs2)C(=O)N2C(C(=O)O)=C(COC(N)=O)CS[C@H]21
outcome [1]: inactive
Potency [2]: inactive
activity change, negative = inhibition [3]: 3.7% (inactive)
outcome [4]: inactive
Potency [9]: inactive
outcome [7]: inactive
activity change, negative = inhibition [8]: 2.57% (inactive)
max response [8, 21]: -2.6%
max response [8, 22]: 0.943%
Potency [10]: inactive

CN=C(NC#N)NCCSC[C@H]1N=CN=C1C
outcome [1]: inactive
Potency [2]: inactive
activity change, negative = inhibition [3]: -3.43% (inactive)
outcome [4]: inactive
Potency [9]: inactive
outcome [7]: inactive
activity change, negative = inhibition [8]: -0.0882% (inactive)
max response [8, 21]: -1.59%
max response [8, 22]: -1.32%
Potency [10]: inactive

CN(C)c1ccc(O)c2c1C[C@H]1C[C@H]3[C@@H](N(C)C)C(=O)C(C(N)=O)=C(O)[C@]3(O)C(=O)C1=C2O
outcome [1]: inactive
Potency [2]: inactive
activity change, negative = inhibition [3]: 12.2% (inactive)
outcome [4]: inactive
Potency [5]: > 20.6 µM (inactive)
Potency [6]: > 20.6 µM (inactive)
Potency [9]: inactive
outcome [7]: inactive
activity change, negative = inhibition [8]: -0.929% (inactive)
max response [8, 21]: 2.32%
max response [8, 22]: 0.719%

CNC[C@H](O)[C@H](O)[C@H](O)[C@H](O)CO
outcome [1]: inactive
Potency [2]: inactive
activity change, negative = inhibition [3]: 3.99% (inactive)
outcome [4]: inactive
Potency [9]: inactive
outcome [7]: inactive
activity change, negative = inhibition [8]: -1.7% (inactive)
max response [8, 21]: -11%
max response [8, 22]: -14.3%
Potency [10]: inactive

C[C@H](N)CCCC(C)(C)O
outcome [1]: inactive
Potency [2]: inactive
activity change, negative = inhibition [3]: -3.85% (inactive)
outcome [4]: inactive
Potency [5]: > 20.6 µM (inactive)
Potency [6]: > 20.6 µM (inactive)
Potency [9]: inactive
outcome [7]: inactive
activity change, negative = inhibition [8]: -0.344% (inactive)
max response [8, 21]: 0.317%
max response [8, 22]: 0.936%
Potency [10]: inactive

C[C@@H](C(=O)O)c1ccc(C(=O)c2ccccc2)s1
outcome [1]: inactive
Potency [2]: 0.251 µM (active)
activity change, negative = inhibition [3]: 4.12% (inactive)
outcome [4]: inactive
Potency [9]: inactive
outcome [7]: inactive
activity change, negative = inhibition [8]: -0.119% (inactive)
max response [8, 21]: 1.62%
max response [8, 22]: 2.32%
outcome [11]: inactive
Potency [10]: inactive
activity, negative = inhibition ([12]; parasite line A): 5.2% (inactive)
activity, negative = inhibition ([12]; parasite line B): 16.9% (inactive)
Potency [13]: inactive
Potency [14]: inactive
Potency [15]: inactive
Potency [16]: inactive
Potency [17]: inactive
Potency [18]: inactive
Potency [19]: inactive
Potency [20]: inactive
